PPARg SRC1 recr – PPARgamma agonists recruiting SRC-1 coactivator, primary screen, biochemical; Peroxisome proliferator-activated receptor gamma (Homo sapiens), P37231; PPARgamma-SRC-1 coactivator recruitment biochemical assay; activation, % at 8 µM; 200,000 tested, 0.41% active; AID 631, 2007; in the data active = activation above about 19%
SRC2 TRFRET art – TR-FRET signal artefacts, primary screen, artefact control for PPARgamma SRC-2 agonist project, biochemical; TR-FRET artefact counter-screen; hits give high values; TR-FRET ratio at 8 µM; 200,000 tested, 0.4% active; in the data active = TR-FRET ratio above about 2000
PPARg SRC2 recr – agonists of PPARg-SRC-2 recruitment, primary screen, biochemical, HTS; Peroxisome proliferator-activated receptor gamma (Homo sapiens), P37231; PPARgamma LBD-SRC-2 recruitment; activation, % at 8 µM; 200,000 tested, 0.34% active; AID 1032, 2008
SRC1 TRFRET art – TR-FRET detection interference compounds, primary screen, artefact control for PPARgamma SRC-1 recruitment agonists, biochemical, TR-FRET emission ratio; TR-FRET detection artefact counter-screen; hits give high values; TR-FRET ratio at 8 µM; 99,000 tested, 0.34% active; AID 1051, 2008; in the data active = TR-FRET ratio above about 2300
PPARg SRC3 recr – PPARgamma agonists recruiting SRC-3 coactivator, primary screen, biochemical. biochemical PPARgamma/SRC-3 coactivator recruitment assay. 200,000 tested, 0.26% active. AID 731, 2007. activation, % at 8 µM. Peroxisome proliferator-activated receptor gamma (Homo sapiens), P37231; in the data active = activation above about 23%
SRC3 TRFRET art – TR-FRET detection interference compounds, artefact control for PPARgamma SRC-3 recruitment agonists, biochemical, TR-FRET ratio; TR-FRET artefact counter-screen, PPARgamma/SRC-3 format; hits give high values; TR-FRET ratio at 8 µM; 99,000 tested, 0.39% active; AID 1048, 2008; in the data active = TR-FRET ratio above about 2000
PPARg SRC2 ag – agonists of PPARgamma SRC-2 coactivator recruitment, confirmation, biochemical, HTS; AID 1297, 2008; activation, % at 8 µM; shares compounds with PPARg SRC3 recr; 790 tested, 52% active; biochemical SRC-2 recruitment by PPARgamma
PPARg SRC1 ag – PPARgamma agonists recruiting SRC-1 coactivator, confirmation, biochemical; shares compounds with PPARg SRC3 recr; PPARgamma–SRC-1 coactivator recruitment biochemical assay; activation, % at 8 µM; 790 tested, 43% active; AID 1300, 2008; in the data active = activation above about 20%
PPARg SRC3 ag – PPARgamma-driven SRC-3 coactivator recruitment agonists, confirmation, biochemical; shares compounds with PPARg SRC3 recr; biochemical PPARgamma-SRC-3 coactivator recruitment, agonist mode; activation, % at 8 µM; 790 tested, 29% active; AID 1301, 2008; in the data active = activation above about 24%
Numbers stand for hits. Rows were chosen to be rich in hits. Some 0.9% of all compounds tested hit in one or more screens of this group. Rule as the data show it, unless noted: active = activation above about 22%; inactive = the rest.

Screening CCn1c(=O)cc(SCC(=O)NCc2ccco2)c2ccccc21 returned PPARg SRC1 recr 22.4, SRC2 TRFRET art inactive, PPARg SRC2 recr 32.8, PPARg SRC3 recr 30.2, PPARg SRC2 ag 27.2, PPARg SRC1 ag inactive and PPARg SRC3 ag inactive.
`CCn1cc(SCC(=O)N2CCOCC2)c2ccccc21` gave PPARg SRC1 recr inactive, SRC2 TRFRET art inactive, PPARg SRC2 recr inactive and PPARg SRC3 recr inactive.
c1ccc2nc(-c3ccc(N4CCOCC4)cc3)ccc2c1 was read as PPARg SRC1 recr 51, SRC2 TRFRET art inactive, PPARg SRC2 recr inactive, PPARg SRC3 recr 71, PPARg SRC2 ag inactive, PPARg SRC1 ag inactive and PPARg SRC3 ag inactive.
CCOc1ccc(CCNC(=O)CSc2cc(=O)n(C)c3ccccc23)cc1OCC was read as PPARg SRC1 recr 26, SRC2 TRFRET art 2107, PPARg SRC2 recr 26, SRC1 TRFRET art 2625, PPARg SRC3 recr inactive, SRC3 TRFRET art inactive, PPARg SRC2 ag 31, PPARg SRC1 ag inactive and PPARg SRC3 ag inactive.
`CCn1c(CNC(=O)Cc2ccc(OC)cc2)nnc1SCCOc1ccccc1` gave PPARg SRC1 recr inactive, SRC2 TRFRET art inactive, PPARg SRC2 recr inactive and PPARg SRC3 recr inactive.
`O=C(O)CCc1ccc(-c2cccs2)n1CC(=O)Nc1ccccc1C(F)(F)F` gave PPARg SRC1 recr inactive, SRC2 TRFRET art inactive, PPARg SRC2 recr inactive, SRC1 TRFRET art inactive, PPARg SRC3 recr inactive and SRC3 TRFRET art inactive.
For COC(=O)c1ccc2nc(Nc3nc4ccc(F)cc4s3)sc2c1 the results were PPARg SRC1 recr 23, SRC2 TRFRET art inactive, PPARg SRC2 recr inactive, SRC1 TRFRET art 2480, PPARg SRC3 recr inactive, SRC3 TRFRET art inactive, PPARg SRC2 ag inactive, PPARg SRC1 ag inactive and PPARg SRC3 ag inactive.
For COCCNC(=S)N1CCN(c2ccc(Cl)cc2)CC1 the results were PPARg SRC1 recr inactive, SRC2 TRFRET art inactive, PPARg SRC2 recr inactive, SRC1 TRFRET art inactive, PPARg SRC3 recr inactive and SRC3 TRFRET art inactive.
`Cc1cc(SCC(=O)NCCC2=CCCCC2)nc2ccccc12` gave PPARg SRC1 recr inactive, SRC2 TRFRET art inactive, PPARg SRC2 recr inactive, SRC1 TRFRET art inactive, PPARg SRC3 recr inactive and SRC3 TRFRET art inactive.
For Cc1ccccc1-n1c(C)cc(/C=N/NC(=O)c2ccncc2)c1C the results were PPARg SRC1 recr inactive, SRC2 TRFRET art inactive, PPARg SRC2 recr inactive and PPARg SRC3 recr inactive.
For COc1ccc(S(=O)(=O)Nc2nccs2)cc1OC the results were PPARg SRC1 recr inactive, SRC2 TRFRET art inactive, PPARg SRC2 recr inactive, SRC1 TRFRET art inactive, PPARg SRC3 recr inactive and SRC3 TRFRET art inactive.
O=C(Nc1cccc(F)c1)c1ccc2c(c1)OCO2 was read as PPARg SRC1 recr inactive, SRC2 TRFRET art inactive, PPARg SRC2 recr inactive and PPARg SRC3 recr inactive.
`CCOCCCNC(=O)/C(C#N)=C/c1ccc(Cl)c([N+](=O)[O-])c1` gave PPARg SRC1 recr inactive, SRC2 TRFRET art inactive, PPARg SRC2 recr inactive, SRC1 TRFRET art inactive, PPARg SRC3 recr 30, SRC3 TRFRET art inactive, PPARg SRC2 ag inactive, PPARg SRC1 ag inactive and PPARg SRC3 ag inactive.
For COc1ccc2cc3[n+](cc2c1OC)CCc1cc2c(cc1-3)OCO2 the results were PPARg SRC1 recr inactive, SRC2 TRFRET art inactive, PPARg SRC2 recr 25, SRC1 TRFRET art inactive, PPARg SRC3 recr inactive, SRC3 TRFRET art inactive, PPARg SRC2 ag inactive, PPARg SRC1 ag inactive and PPARg SRC3 ag inactive.
Screening Cc1ccccc1C1C2=C(Nc3[nH]n(-c4ccccc4)c(=O)c31)c1ccccc1C2=O (configuration not stated) returned PPARg SRC1 recr 23, SRC2 TRFRET art inactive, PPARg SRC2 recr inactive, SRC1 TRFRET art inactive, PPARg SRC3 recr 35, SRC3 TRFRET art inactive, PPARg SRC2 ag 23, PPARg SRC1 ag 30 and PPARg SRC3 ag 35.
Screening O=C(NC1CCCc2ccccc21)c1cccc(S(=O)(=O)N2CCOCC2)c1 (configuration not stated) returned PPARg SRC1 recr inactive, SRC2 TRFRET art inactive, PPARg SRC2 recr inactive, SRC1 TRFRET art inactive, PPARg SRC3 recr inactive and SRC3 TRFRET art inactive.
For COc1c(F)c(F)c(C(=O)Nc2ccc3oc(-c4ccncc4)nc3c2)c(F)c1F the results were PPARg SRC1 recr 82, SRC2 TRFRET art inactive, PPARg SRC2 recr inactive, PPARg SRC3 recr 74, PPARg SRC2 ag 71, PPARg SRC1 ag 66 and PPARg SRC3 ag 49.
C=CCn1c(-c2cc(Cl)ccc2OC)n[nH]c1=S was read as PPARg SRC1 recr 19, SRC2 TRFRET art inactive, PPARg SRC2 recr 26, PPARg SRC3 recr inactive, PPARg SRC2 ag 30, PPARg SRC1 ag 22 and PPARg SRC3 ag inactive.
For Cc1cc(/C=C2\NC(=O)N(Cc3ccc(Cl)cc3)C2=O)c(C)n1C the results were PPARg SRC1 recr inactive, SRC2 TRFRET art inactive, PPARg SRC2 recr inactive, SRC1 TRFRET art inactive, PPARg SRC3 recr inactive and SRC3 TRFRET art inactive.
Screening COc1cccc(C(=O)N=c2sc3cc(S(C)(=O)=O)ccc3n2C)c1 returned PPARg SRC1 recr 27, SRC2 TRFRET art inactive, PPARg SRC2 recr inactive, SRC1 TRFRET art inactive, PPARg SRC3 recr inactive, SRC3 TRFRET art inactive, PPARg SRC2 ag inactive, PPARg SRC1 ag inactive and PPARg SRC3 ag inactive.
For Fc1ccc(CSc2ncnc3c2oc2ccccc23)cc1 the results were PPARg SRC1 recr inactive, SRC2 TRFRET art inactive, PPARg SRC2 recr inactive, SRC1 TRFRET art inactive, PPARg SRC3 recr inactive and SRC3 TRFRET art inactive.
CCn1cc(/C=C/C(=O)Nc2c(C)nn(Cc3ccccc3C)c2C)cn1 was read as PPARg SRC1 recr inactive, SRC2 TRFRET art inactive, PPARg SRC2 recr inactive, SRC1 TRFRET art inactive, PPARg SRC3 recr inactive and SRC3 TRFRET art inactive.
Screening NC(=O)c1nsc(C(=O)N(c2cccc(F)c2)C(C(=O)NCC2CCCO2)c2cccs2)c1N (configuration not stated) returned PPARg SRC1 recr inactive, SRC2 TRFRET art inactive, PPARg SRC2 recr inactive, SRC1 TRFRET art inactive, PPARg SRC3 recr inactive and SRC3 TRFRET art inactive.
For O=C(O)[C@H]1CCCC[C@H]1C(=O)Nc1ccc(Nc2ccccc2)cc1 the results were PPARg SRC1 recr inactive, SRC2 TRFRET art inactive, PPARg SRC2 recr 27, PPARg SRC3 recr inactive, PPARg SRC2 ag inactive, PPARg SRC1 ag inactive and PPARg SRC3 ag inactive.

Assay outcomes as filed in PubChem BioAssay.
